Screens as filed in PubChem.
Rows were chosen to be rich in hits. Some 9.5% of all compounds tested hit in one or more screens of this group.
RE007 growth inh – qHTS Assay for Inhibitors of the HIV-1 protein Vpr | S. pombe RE007 Vpr strain, BacTiter-Glo ATP luminescence, 24 h | Potency, µM (top dose mostly 92.2 µM), most hits filed as inhibitors | 0.21% of 360,000 active; active = well fitted falling curve with a large enough effect; inconclusive = small, poorly fitted or top-dose-only effect; inactive = no such curve, though single readings can be large or run the other way; also: nearly all actives have a fitted effect of over 50% in size
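Fission yeast RE007 carrying one integrated HIV-1 vpr copy, seeded at OD 0.01 in PMG+AL medium with 23 nL pinned compound. Grown 24 h at 30 degrees; viability read by BacTiter-Glo luminescence after 5 min.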
Pf growth 96h – Primary qHTS for delayed death inhibitors of the malarial parasite plastid, 96 hour incubation; P. falciparum luciferase reporter growth, 96 h; Potency, µM (doses to about 28.7 µM), actives largely listed as inhibitors; 6.9% of 320,000 active; AID 504834, 2011
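Compounds incubated with erythrocytes infected by luciferase-expressing P. falciparum (2% hematocrit, 0.05% parasitemia final) for 96 hours, 37 C in 5% CO2. Growth inhibition scored as decreased luciferase luminescence.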
NS1 inh – qHTS Assay for Inhibitors of Influenza NS1 Protein Function; AID 2326, 2010; 0.4% of 270,000 active; Potency, µM (highest dose often 46.1 µM); calls by dose curve; also: actives are rising curves; nearly all actives have a fitted effect of over 50% in size
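A cell-based growth assay was used: compounds that relieve NS1-induced slow growth of budding yeast raise OD600. Assay medium was yeast nitrogen base with ammonium sulphate and -URA supplement, pH 6.0, with 2% galactose.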
Pf growth 48h – Primary qHTS for delayed death inhibitors of the malarial parasite plastid, 48 hour incubation | P. falciparum luciferase growth in erythrocytes, 48 h | Potency, µM (titrated, usually from 28.7 µM), hits mostly inhibitors | 5.9% of 310,000 active
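Erythrocytes infected with P. falciparum carrying an integrated firefly luciferase reporter (2% hematocrit, 0.1% parasitemia final) were exposed to compounds in RPMI 1640 with 0.5% Albumax at 37 C, 5% CO2. Growth inhibition was scored as reduced luminescence.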
SARS PLP yeast – qHTS of Yeast-based Assay for SARS-CoV PLP. Potency, µM (top dose mostly 32.9 µM), hits mostly activators. S. cerevisiae expressing SARS-CoV PLpro, growth rescue. 0.19% of 330,000 active; calls by dose curve; also: nearly all actives have a fitted effect of over 55% in size
Numbers stand for hits; – = inactive; ? = inconclusive; · = not tested or not shown; [ ] = remark or other dose. Unless noted, calls follow the shape of the dose curve; as a rule, active = well fitted inhibition curve with a large enough effect; inconclusive = small, poorly fitted or top-dose-only effect, or another doubt; inactive = no such curve, though single readings can be large or run the other way.

SMILES | RE007 growth inh | Pf growth 96h | NS1 inh | Pf growth 48h | SARS PLP yeast
CCC(=O)Nc1cc(C)c(NC(=O)c2ccco2)cn1 | – | – | – | – | –
CCOc1ccc(NC(=O)c2ccccc2C(=O)c2ccccc2)cc1OCC | – | ? | – | – | –
CC(NC(=O)c1cccs1)c1n[nH]c(=S)n1C (stereo unspecified) | – | – | – | – | –
COc1cc(CNC(=O)Nc2nc(C(N)Cc3ccc(C(F)(F)F)cc3)cs2)cc(OC)c1OC (stereo unspecified) | – | · | · | · | ·
O=C(c1ccc(-n2cncn2)c2ccoc12)N1CCOCC1 | – | · | · | · | ·
CCN(CC)S(=O)(=O)c1cccc(N2CC(O)=C(c3ccccc3)C2=N)c1 | – | 2.6µM | – | 2.6µM | –
Cc1c(Cc2ccccc2)sc(NC(=O)c2ccco2)c1C(N)=O | – | – | – | – | –
c1cncc(CNc2ncnc3sccc23)c1 | – | – | · | – | –
CCOc1cc(/C=N/Nc2ncc(C)c(=O)[nH]2)ccc1O | – | – | – | – | –
COc1ccc(N2CCN(C(CNC(=O)c3ccc4c(c3)OCO4)c3cccnc3)CC2)cc1 (stereo unspecified) | – | ? | – | – | –
Clc1ccc(OCCOCCNCc2ccccc2)cc1Cl | – | 13.1µM | – | – | –
Clc1ccc2c(NCc3cccs3)ncnc2c1 | – | – | – | · | –
O=[N+]([O-])c1ccc(S(=O)(=O)N2CCN(c3ccc(N4CCOCC4)nn3)CC2)cc1 | – | ? | · | ? | –
CCCCCCn1c(N2CCN(c3ccccc3)CC2)nc2c1c(=O)n(C)c(=O)n2C | – | · | – | 6.57µM | –
CN(C)/C=C/c1c([N+](=O)[O-])c2ccc(O)cc2n1-c1ccccc1 | – | 10µM | – | ? | –
COc1ccc2[nH]cc(CCNC(=O)CCC3CCCCC3)c2c1 | – | ? | – | – | –
O=C(NCCc1csc(-c2cccnc2)n1)c1ccc(Br)o1 | – | 8.3µM | – | ? | –
CCCCCC(C(=O)O)C(C)CC(=O)NC1CCCCC1 (stereo unspecified) | – | 13µM | ? | – | –
Cc1ccccc1OCCNC(=O)CSc1ccc(C(F)(F)F)cc1[N+](=O)[O-] | – | ? | – | – | –
CC(C)(C)c1ccc(C(=O)NNc2cc(N3CCOCC3)nc(N3CCOCC3)n2)cc1 | – | – | – | 11.7µM | –
CCN(CC)C(=O)c1ccc(-c2nnc(Nc3cccc(O)c3)c3ccccc23)cc1 | – | – | – | 2.9µM | –
COc1ccc(-c2ccc3c(c2)O/C(=C\c2ccsc2)C3=O)cn1 | – | · | · | · | –
Cc1ccc(-n2ncc(C(=O)N3CCN(C(=O)c4ccco4)CC3)c2C2CCN(C(=O)OC(C)(C)C)CC2)cc1C | – | – | – | 4.7µM | –
CC(C)c1[nH]nc2c1C(C(C)C)C(C#N)=C(N)O2 (stereo unspecified) | – | 7.4µM | – | – | –
CS(=O)(=O)N(CC(=O)N/N=C/c1ccco1)c1ccccc1Br | – | – | – | – | –
SMILES | RE007 growth inh | Pf growth 96h | NS1 inh | Pf growth 48h | SARS PLP yeast
COc1ccc(S(=O)(=O)N2CCOCC2)cc1NC(=O)c1ccc(OC(F)F)cc1 | – | – | · | ? | –
Cc1ccc(-c2csc3ncn(-n4c(C)ccc4C)c(=O)c23)o1 | – | 0.74µM | – | 13µM | –
O=C(c1cc2cc(Cl)ccc2o1)N1CCCC1 | – | ? | – | ? | –
COc1ccccc1-[n+]1c(C)cc(/C=C2\Sc3ccccc3N2C)cc1C | ? | 0.59µM | – | 0.93µM | –
CC1C(=O)N2CCCc3cc(S(=O)(=O)NCc4ccccc4Cl)cc1c32 (stereo unspecified) | – | – | – | 13µM | –
O=C(O)c1cccc(CN2C(=O)SC(Nc3ccccc3)C2=O)c1 (stereo unspecified) | – | – | – | – | –
Cc1ccccc1OCc1nc2ccccc2c(=O)n1/N=C/c1c[nH]c2ccccc12 | – | ? | – | – | –
COc1ccccc1-n1c(SCC(=O)Nc2nnc(C)s2)nc2c(c1=O)SCC2 | – | 12µM | – | – | –
CCC(C)c1ccc(O)c(NC(=O)c2cncc(Br)c2)c1 (stereo unspecified) | – | – | – | 1µM | –
O=[N+]([O-])c1ccc(O)c(/C=N/Nc2ncnc3c2cnn3-c2ccccc2)c1 | – | 0.52µM | – | 1.2µM | –
COc1cccc(CC2(CO)CCCN(Cc3cc(F)ccc3-n3cccn3)C2)c1 (stereo unspecified) | – | – | – | 13.1µM | –
O=[N+]([O-])c1ccc(/C=N/NC(=S)Nc2ccc(Cl)cc2Cl)s1 | – | 3.3µM | – | 13µM | –
CCOc1ncccc1C(=O)OCC(=O)Nc1ccc2c(c1)OCO2 | – | – | · | – | –
CC(C)[C@](N)(C(=O)O)c1ccccc1 | · | · | – | · | ·
Cc1cc(C)n2nc(SCC(=O)NC3(C#N)CCCCC3)nc2n1 | – | · | · | · | ·
O=C1N/C(=N\N=C\c2ccc3ncccc3c2)SC1Cc1ccc(SC(F)F)cc1 (stereo unspecified) | – | · | – | – | –
Cc1ccc(Cn2c(O)c(N=O)c3ccccc32)cc1 | – | ? | – | ? | –
C=CCc1cc(Cl)ccc1OCCCNCCO | – | – | – | 9.28µM | –
CN(C)c1cc[n+](CC(=O)c2ccc(OC(F)F)cc2)cc1 | – | 0.738µM | – | 0.738µM | –
C[C@H](CO)N1C[C@H](C)[C@@H](CN(C)Cc2ccncc2)Oc2c(cccc2N(C)C)C1=O | – | · | · | · | –
COc1cc(C2C(C#N)=C(N)N(c3sc4c(c3C#N)CCCC4)C3=C2C(=O)CC(C)(C)C3)cc(OC)c1OC (stereo unspecified) | – | 11.7µM | – | ? | –
O=C1C(=O)N(C2CCCC2)C(=O)N1Cc1c(F)cccc1Cl | – | – | · | – | –
COc1ccc(N2CCSC2C(=O)NN)cc1 (stereo unspecified) | – | 9.3µM | – | – | –
Cc1cc(C)n(-c2ccc(C(=O)Nc3ccc(S(=O)(=O)N(C)C)cc3)cc2)n1 | – | ? | – | 15µM | –
Cc1ccc(O)c(NC(=O)c2noc3c2CCCCC3)c1 | – | – | · | – | –
CC12CCC(=O)N1C(C(=O)NNC(=O)c1ccccc1Cl)CS2 (stereo unspecified) | – | – | · | – | –
CCC(CC)C(=O)N(CCc1ccc(OC)cc1)Cc1nc2ccccc2c(=O)[nH]1 | – | 12µM | – | · | –
Cc1ccc(-n2nc3c(Cl)nnc(C)c3c2C)cc1 | – | 0.329µM | – | 0.415µM | –
